DAX1 inh: DAX1 (NR0B1) inhibitors on StAR promoter, primary screen, cell-based, luminescence, SF-1 (NR5A1), full-length DAX-1 | HEK293T StAR-luciferase reporter, SF-1/DAX-1 repression relief | inhibition, % at 6.8 µM | actives 1.1% (n = 370,000);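 active means inhibition above the mean over all tested compounds plus 3 SD, cut at about 3.6% in these data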;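 further: higher inhibition means more luminescence from relief of DAX-1 repression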
Wnt act: Wnt/beta-catenin pathway activators, primary screen, cell-based, plate reader, single point; actives 1.2% (n = 300,000); activation, % at 9.35 µM; Wnt/beta-catenin reporter cell assay, activator; AID 743398, 2014; in the data active means activation above about 30%, passing the limit was not always enough; inconclusive means no clear call, values can overlap the other calls
esBAF inh: Bmi1 luciferase reporter increase in mESCs, primary screen, esBAF inhibitor project, mouse ES cells, Bmi1 luciferase knock-in, single point | reporter increase, % at 12.5 µM | actives 2% (n = 350,000) | 24 h; 100% = twice the neutral-well signal; in the data active means activation above about 40%; inconclusive means no clear call, values can overlap the other calls;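 further: a rise in the Bmi1 reporter signal indicates esBAF inhibition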
hcDAF12 agonist: H. contortus DAF-12 nuclear receptor activators, primary screen, cell-based, luminescence, HEK293, lit1-tk-luc reporter. HEK293 hcDAF-12 lit1-tk-luc reporter; 0% DMSO, 100% Δ7-dafachronic acid. activation, % at 6.8 µM. actives 1.4% (n = 370,000). AID 652067, 2013;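 active means activation above the mean of all tested compounds plus 3 SD, cut at about 5.5% in these data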
ssDAF12 agonist: S. stercoralis DAF-12 nuclear receptor activators, primary screen, cell-based, luminescence, HEK293, GRIP1 co-expression, lit1-tk-luc. activation, % at 6.8 µM. actives 1% (n = 370,000). Nuclear hormone receptor DAF-12 (Strongyloides stercoralis). HEK293 ssDAF-12/GRIP1 lit1-tk-luc reporter; % of 3 µM dafachronic acid response;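 active means activation above the mean over all tested compounds plus 3 SD, cut at about 0.9% in these data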
hgDAF12 agonist: H. glycines DAF-12 receptor agonists, primary screen, cell-based, luminescence, HEK293, GAL4 fusion, UAS-luciferase; activation, % at 6.8 µM; Nuclear hormone receptor DAF-12 (Heterodera glycines), GAL4 fusion; HEK293 GAL4-hgDAF12 UAS-luciferase reporter, agonist luminescence; normalized to butyrate control; actives 1.8% (n = 370,000);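 active means activation above a cutoff set at the mean of all screened compounds plus 3 SD, cut at about 10% in these data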
A number is an active result; 0 = inactive; ? = inconclusive; - = not tested or not shown. Sampled rows, rich in hits. Any-hit rate of the full collection: about 4.2%.

SMILES	DAX1 inh	Wnt act	esBAF inh	hcDAF12 agonist	ssDAF12 agonist	hgDAF12 agonist
Cc1ccc(/C(N)=N/OC(=O)CSc2ccccc2)cc1	0	?	-	0	0	0
COc1ccc(C)cc1NC(=O)C1CCCN1S(=O)(=O)c1ccccc1F (stereo not given)	0	62.3	0	0	0	0
C/C=C/c1ccc([C@@H]2[C@@H](CO)N(C(C)=O)[C@H]2CN(CCC)C(C)=O)cc1	-	-	0	-	-	-
O=C(NCC1CCCO1)c1ccc(COc2ccccc2)cc1 (stereo not given)	0	0	48.7	0	0	0
Cc1ccc(-c2nc3ccccc3o2)cc1NC(=S)NC(=O)c1cccs1	0	-	?	0	0	11
CNc1cc(-c2ccc(C(=O)OC)cc2)ncn1	0	0	0	0	0	0
CCc1cnc(N2[C@H](C#N)[C@@H](c3ccc(C#CC(C)C)cc3)[C@@H]2CO)s1	-	-	0	-	-	-
CC(Sc1nncn1C)C(=O)Nc1ccc(N2CCCCC2)cc1 (stereo not given)	0	34	0	0	0	0
c1ccc(-c2noc(-c3ccc4ccccc4c3)n2)cc1	0	0	0	0	0	0
CC(=O)Nc1ccc(N=Cc2c(O)c(C(=O)Nc3ccccc3)cc3ccccc23)cc1	0	0	-	0	2.1	0
Cc1cc(C(=O)CSc2n[nH]c(N)n2)c(C)n1-c1ccc(F)cc1	0	0	0	0	0	0
NS(=O)(=O)c1ccc(N=NN2CCCCC2)cc1	0	38.8	-	0	0	0
O=C(O)c1ccc(-c2nnc(-c3ccccc3)o2)cc1	0	0	0	0	1.0	0
Cc1ccc(OCCN2CCOCC2)cc1C	0	0	0	0	0	0
COc1ccc(C(CNC(=O)c2cccn2C)N2CCOCC2)cc1 (stereo not given)	0	0	56.6	0	0	0
COc1ccc(-c2cc(=Nc3ccc(C(=O)O)cc3)c3cc(C)ccc3o2)cc1	4.1	0	0	5.7	0	13.1
C[C@H](CO)N1C[C@H](C)[C@H](CN(C)Cc2ccc(C(=O)O)cc2)Oc2c(NC(=O)NC3CCCCC3)cccc2C1=O	-	-	0	-	-	-
O=C(c1cc(-c2ccc(Cl)c(Cl)c2)on1)N1CCCCCC1	0	0	58.5	0	0	0
CC1(C)Cc2cccc(OCC(=O)NCCc3ccc(S(N)(=O)=O)cc3)c2O1	0	0	0	0	0	0
O=C(C[C@H]1CC[C@@H]2[C@H](COC[C@H](O)CN2S(=O)(=O)c2ccc(F)cc2)O1)N[C@H]1CCN(Cc2ccccc2)C1	-	-	0	-	-	-
Cc1noc(C)c1NC(=O)Nc1ccc2c(c1)C(=O)N([C@H](C)CO)C[C@@H](C)[C@@H](CN(C)Cc1ccc(C(=O)O)cc1)OCCCC[C@H](C)O2	-	-	0	-	-	-
O=C(C[C@H]1C[C@@H]2c3cc(NS(=O)(=O)c4ccc(F)cc4)ccc3O[C@@H]2[C@@H](CO)O1)NCc1ccc(-c2ccccc2)cc1	-	-	0	-	-	-
O=C(/C=C/Nc1ccc(F)cc1)c1ccc(Br)cc1	0	61	-	0	0	11
C/C=C/c1cnc2c(c1)C(=O)N([C@H](C)CO)C[C@@H](C)[C@H](CN(C)C(=O)c1ccc3c(c1)OCO3)O2	-	-	0	-	-	-
O=C(N[C@H]1CC[C@H](CCn2cc(Cc3ccccc3)nn2)O[C@H]1CO)c1ccccn1	-	-	0	-	-	-
SMILES	DAX1 inh	Wnt act	esBAF inh	hcDAF12 agonist	ssDAF12 agonist	hgDAF12 agonist
Cc1ccc(NC(=O)c2cc(C)nc3ccccc23)cc1	0	0	0	0	0	0
O=C(N[C@H]1CC[C@H](CCNC(=O)C2CCCC2)O[C@@H]1CO)c1ccccn1	-	-	0	-	-	-
CC(C)n1nnnc1SCC(=O)N1N=C(c2cccs2)CC1c1cccs1 (stereo not given)	0	0	71	0	0	0
NC(=O)c1c(-c2ccccc2)oc2ccc(O)cc12	0	0	0	0	0	0
Cc1ccc(S(=O)(=O)Nc2ccc3c(c2)C(=O)N([C@@H](C)CO)C[C@H](C)[C@@H](CN(C)C(=O)Nc2ccccc2)OCCCC[C@H](C)O3)cc1	-	-	0	-	-	-
Cc1ccc(-c2nc3ccccc3[nH]2)cc1NC(=S)NC(=O)c1ccccc1Br	0	0	58	0	0	0

Screening results: PubChem, several laboratories
